Test results taken from article PMC7862700, “An all-to-all approach to the identification of sequence-specific readers for epigenetic DNA modifications on cytosine”.

Columns and labels:
Assay in all cases: DAPPL (digital affinity profiling via proximity ligation, sequencing); 10 mM Tris-HCl pH 7.5, 50 mM NaCl, 1 mM DTT, 4% glycerol, room temperature, 30 min; GST-TFs on glutathione beads, 16-mer random dsDNA library, 0.1% formaldehyde crosslink after washing; high values mean tight binding
FEV = target: T1, FEV (Homo sapiens, UniProt Q99581 1-238); details: protein: recombinant; tags: N-terminal GST; dsDNA, one strand shown
T1 sequence: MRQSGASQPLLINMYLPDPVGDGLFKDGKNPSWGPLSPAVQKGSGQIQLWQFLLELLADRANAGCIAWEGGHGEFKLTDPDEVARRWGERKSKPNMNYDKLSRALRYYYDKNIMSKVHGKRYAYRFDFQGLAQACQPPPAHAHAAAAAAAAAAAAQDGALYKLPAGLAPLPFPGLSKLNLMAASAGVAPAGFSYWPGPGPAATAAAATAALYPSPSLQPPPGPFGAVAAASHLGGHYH
How it was run: (§1)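 Pools were built from human transcription factors expressed in yeast as GST fusions, captured on glutathione beads and DNA-barcoded, along with a tag-only sample. Incubation with 200 nmole of a 16-mer random double-stranded DNA library lasted 30 min at room temperature in Tris/NaCl/DTT/glycerol buffer, and was followed by washing, 0.1% formaldehyde crosslinking, proximity ligation, PCR amplification and Illumina NextSeq500 sequencing. Binding signal is the quotient of each hexamer's read frequency for a factor and its frequency for the tag-only sample.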

ETV5 = ETV5 (Homo sapiens, UniProt P41161 1-510); details: protein: recombinant; tags: N-terminal GST; dsDNA, one strand shown
Sequence of ETV5 (P41161 whole entry): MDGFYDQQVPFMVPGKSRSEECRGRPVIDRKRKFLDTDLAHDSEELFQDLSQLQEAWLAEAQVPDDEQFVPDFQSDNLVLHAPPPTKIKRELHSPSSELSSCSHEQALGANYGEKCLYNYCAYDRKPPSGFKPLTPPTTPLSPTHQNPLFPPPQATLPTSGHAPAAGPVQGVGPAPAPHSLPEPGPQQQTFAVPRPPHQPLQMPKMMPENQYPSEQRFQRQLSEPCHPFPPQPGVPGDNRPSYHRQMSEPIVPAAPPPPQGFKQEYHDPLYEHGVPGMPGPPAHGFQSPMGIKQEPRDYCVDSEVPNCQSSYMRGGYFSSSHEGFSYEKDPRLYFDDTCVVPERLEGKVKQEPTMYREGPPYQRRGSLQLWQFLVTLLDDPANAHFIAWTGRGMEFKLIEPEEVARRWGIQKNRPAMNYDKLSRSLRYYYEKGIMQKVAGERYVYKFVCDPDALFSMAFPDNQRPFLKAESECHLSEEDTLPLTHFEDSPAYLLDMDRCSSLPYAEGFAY
How it was run: as §1

HSF1 = HSF1 (Homo sapiens, UniProt Q00613 1-529); details: protein: recombinant; tags: N-terminal GST; chain copies: 3; dsDNA, one strand shown
Sequence of HSF1 (Q00613 whole entry): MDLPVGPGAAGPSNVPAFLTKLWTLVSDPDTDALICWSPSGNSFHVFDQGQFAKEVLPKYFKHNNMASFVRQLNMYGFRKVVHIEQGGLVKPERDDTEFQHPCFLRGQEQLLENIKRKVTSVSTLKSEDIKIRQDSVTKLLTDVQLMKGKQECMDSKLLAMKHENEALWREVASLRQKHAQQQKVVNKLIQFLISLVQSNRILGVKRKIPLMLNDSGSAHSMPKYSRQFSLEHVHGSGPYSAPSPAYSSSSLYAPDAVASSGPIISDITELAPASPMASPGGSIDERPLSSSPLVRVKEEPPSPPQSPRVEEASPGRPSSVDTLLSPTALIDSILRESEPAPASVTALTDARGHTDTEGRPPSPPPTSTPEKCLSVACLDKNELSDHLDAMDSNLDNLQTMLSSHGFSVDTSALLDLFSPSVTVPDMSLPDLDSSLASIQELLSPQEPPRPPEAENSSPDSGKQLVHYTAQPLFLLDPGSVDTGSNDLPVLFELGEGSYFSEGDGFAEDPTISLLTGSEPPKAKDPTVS
How it was run: as §1

SPIC = target: T2, SPIC (Homo sapiens, UniProt Q8N5J4 1-248); details: protein: recombinant; tags: N-terminal GST; dsDNA, one strand shown
T2 sequence: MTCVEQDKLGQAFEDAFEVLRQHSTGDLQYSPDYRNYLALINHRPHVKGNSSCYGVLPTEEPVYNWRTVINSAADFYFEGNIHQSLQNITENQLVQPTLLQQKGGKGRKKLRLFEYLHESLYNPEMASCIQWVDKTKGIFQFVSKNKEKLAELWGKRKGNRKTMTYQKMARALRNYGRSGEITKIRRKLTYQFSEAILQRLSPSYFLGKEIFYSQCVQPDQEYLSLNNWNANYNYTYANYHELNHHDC
How it was run: as §1

ELF4 = ELF4 (Homo sapiens, UniProt Q99607 1-663); details: protein: recombinant; tags: N-terminal GST; dsDNA, one strand shown
Sequence of ELF4 (Q99607 whole entry): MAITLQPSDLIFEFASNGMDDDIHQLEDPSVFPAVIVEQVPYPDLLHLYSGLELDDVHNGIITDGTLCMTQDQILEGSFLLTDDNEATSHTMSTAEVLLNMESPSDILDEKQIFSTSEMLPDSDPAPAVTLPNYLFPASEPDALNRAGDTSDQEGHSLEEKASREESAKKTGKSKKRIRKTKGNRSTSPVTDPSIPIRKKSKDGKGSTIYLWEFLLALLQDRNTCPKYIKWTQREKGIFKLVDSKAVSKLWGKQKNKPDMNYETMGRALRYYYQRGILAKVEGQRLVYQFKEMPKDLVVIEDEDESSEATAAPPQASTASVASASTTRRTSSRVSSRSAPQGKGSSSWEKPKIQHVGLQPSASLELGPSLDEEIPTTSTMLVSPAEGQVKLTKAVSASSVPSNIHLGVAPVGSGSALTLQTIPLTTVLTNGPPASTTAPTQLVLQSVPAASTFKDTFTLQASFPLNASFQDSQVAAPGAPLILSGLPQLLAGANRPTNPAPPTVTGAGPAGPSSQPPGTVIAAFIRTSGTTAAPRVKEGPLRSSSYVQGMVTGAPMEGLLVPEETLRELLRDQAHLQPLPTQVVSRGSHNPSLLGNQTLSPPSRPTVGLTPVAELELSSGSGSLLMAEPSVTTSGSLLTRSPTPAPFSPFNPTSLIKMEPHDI
How it was run: as §1

ELK4 = target: T3, ELK4 (Homo sapiens, UniProt P28324-2 1-405); details: protein: recombinant; tags: N-terminal GST; dsDNA, one strand shown
T3 sequence: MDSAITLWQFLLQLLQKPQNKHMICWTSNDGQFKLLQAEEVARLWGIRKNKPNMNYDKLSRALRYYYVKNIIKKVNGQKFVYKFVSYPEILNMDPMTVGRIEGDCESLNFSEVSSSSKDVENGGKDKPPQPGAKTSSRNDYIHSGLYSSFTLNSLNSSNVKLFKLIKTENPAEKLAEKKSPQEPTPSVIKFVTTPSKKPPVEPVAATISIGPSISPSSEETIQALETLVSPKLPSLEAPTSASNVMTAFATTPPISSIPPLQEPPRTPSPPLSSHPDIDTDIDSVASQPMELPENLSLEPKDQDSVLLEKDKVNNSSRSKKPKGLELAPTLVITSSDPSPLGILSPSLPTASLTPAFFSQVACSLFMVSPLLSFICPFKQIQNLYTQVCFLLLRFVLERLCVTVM
How it was run: as §1

ETV2 = target: T4, ETV2 (Homo sapiens, UniProt O00321 1-342); details: protein: recombinant; tags: N-terminal GST; dsDNA, one strand shown
T4 sequence: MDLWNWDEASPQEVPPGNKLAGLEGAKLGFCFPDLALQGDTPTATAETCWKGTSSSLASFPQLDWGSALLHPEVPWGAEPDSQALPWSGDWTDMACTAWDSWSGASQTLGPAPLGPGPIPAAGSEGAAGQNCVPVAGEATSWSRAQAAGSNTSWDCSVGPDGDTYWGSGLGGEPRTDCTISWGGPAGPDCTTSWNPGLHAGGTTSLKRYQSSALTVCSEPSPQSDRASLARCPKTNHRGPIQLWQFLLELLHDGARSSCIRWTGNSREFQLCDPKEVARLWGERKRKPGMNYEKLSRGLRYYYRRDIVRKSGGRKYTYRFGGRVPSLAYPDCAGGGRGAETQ
How it was run: as §1

ELF3 = target: T5, ELF3 (Homo sapiens, UniProt P78545 1-371); details: protein: recombinant; tags: N-terminal GST; dsDNA, one strand shown
T5 sequence: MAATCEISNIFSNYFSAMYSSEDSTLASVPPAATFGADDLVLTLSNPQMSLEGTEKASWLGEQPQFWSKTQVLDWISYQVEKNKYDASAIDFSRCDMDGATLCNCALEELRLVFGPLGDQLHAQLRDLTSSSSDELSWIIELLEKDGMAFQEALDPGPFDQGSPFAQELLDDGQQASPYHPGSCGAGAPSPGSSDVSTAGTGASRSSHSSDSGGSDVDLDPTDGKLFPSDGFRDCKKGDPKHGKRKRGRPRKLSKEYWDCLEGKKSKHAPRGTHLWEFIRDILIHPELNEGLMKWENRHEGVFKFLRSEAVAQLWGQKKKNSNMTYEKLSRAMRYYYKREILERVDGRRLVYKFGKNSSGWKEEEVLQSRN
How it was run: as §1

CRX = CRX (Homo sapiens, UniProt O43186 1-299); details: protein: recombinant; tags: N-terminal GST; dsDNA, one strand shown
Sequence of CRX (O43186 whole entry): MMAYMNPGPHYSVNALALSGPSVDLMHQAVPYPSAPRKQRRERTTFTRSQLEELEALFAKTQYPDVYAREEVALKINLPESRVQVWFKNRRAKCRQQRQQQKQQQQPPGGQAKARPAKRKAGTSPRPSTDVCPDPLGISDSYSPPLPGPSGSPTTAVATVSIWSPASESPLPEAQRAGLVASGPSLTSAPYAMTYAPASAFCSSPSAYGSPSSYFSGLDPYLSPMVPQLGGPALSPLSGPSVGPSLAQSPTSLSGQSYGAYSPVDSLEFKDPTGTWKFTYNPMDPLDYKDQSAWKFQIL
How it was run: as §1

ETV1 = ETV1 (Homo sapiens, UniProt P50549 1-477); details: protein: recombinant; tags: N-terminal GST; dsDNA, one strand shown
Sequence of ETV1 (P50549 whole entry): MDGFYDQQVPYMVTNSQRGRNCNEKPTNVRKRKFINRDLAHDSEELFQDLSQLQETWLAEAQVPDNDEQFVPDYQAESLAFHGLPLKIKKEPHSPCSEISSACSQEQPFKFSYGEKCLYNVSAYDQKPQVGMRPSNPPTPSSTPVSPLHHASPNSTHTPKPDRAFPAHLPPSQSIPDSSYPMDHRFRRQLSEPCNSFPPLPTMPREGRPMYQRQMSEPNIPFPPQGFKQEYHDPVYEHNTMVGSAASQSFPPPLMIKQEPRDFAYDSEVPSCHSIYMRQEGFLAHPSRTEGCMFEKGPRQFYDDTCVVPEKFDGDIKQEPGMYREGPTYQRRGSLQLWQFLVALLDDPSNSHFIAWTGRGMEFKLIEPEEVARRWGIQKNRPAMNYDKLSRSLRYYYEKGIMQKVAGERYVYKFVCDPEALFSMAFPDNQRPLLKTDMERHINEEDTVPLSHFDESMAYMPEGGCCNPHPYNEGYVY
How it was run: as §1

ERF = target: T6, ERF (Homo sapiens, UniProt P50548 1-548); details: protein: recombinant; tags: N-terminal GST; dsDNA, one strand shown
T6 sequence: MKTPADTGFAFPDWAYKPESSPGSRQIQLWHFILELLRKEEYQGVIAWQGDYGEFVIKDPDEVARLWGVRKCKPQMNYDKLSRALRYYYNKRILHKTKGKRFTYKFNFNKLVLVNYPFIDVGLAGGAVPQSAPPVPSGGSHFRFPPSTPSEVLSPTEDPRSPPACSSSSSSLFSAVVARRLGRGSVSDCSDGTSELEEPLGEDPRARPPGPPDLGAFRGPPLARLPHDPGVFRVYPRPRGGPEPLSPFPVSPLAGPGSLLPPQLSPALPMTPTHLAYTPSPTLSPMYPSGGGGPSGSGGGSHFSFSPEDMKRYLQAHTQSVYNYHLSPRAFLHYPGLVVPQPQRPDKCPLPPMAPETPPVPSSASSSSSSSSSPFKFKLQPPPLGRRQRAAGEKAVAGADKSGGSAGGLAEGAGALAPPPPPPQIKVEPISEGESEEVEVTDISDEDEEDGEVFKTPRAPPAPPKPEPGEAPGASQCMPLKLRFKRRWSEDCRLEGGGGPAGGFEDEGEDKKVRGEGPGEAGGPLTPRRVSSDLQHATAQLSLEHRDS
How it was run: as §1

ETV3L = target: T7, ETV3L (Homo sapiens, UniProt Q6ZN32 1-361); details: protein: recombinant; tags: N-terminal GST; dsDNA, one strand shown
T7 sequence: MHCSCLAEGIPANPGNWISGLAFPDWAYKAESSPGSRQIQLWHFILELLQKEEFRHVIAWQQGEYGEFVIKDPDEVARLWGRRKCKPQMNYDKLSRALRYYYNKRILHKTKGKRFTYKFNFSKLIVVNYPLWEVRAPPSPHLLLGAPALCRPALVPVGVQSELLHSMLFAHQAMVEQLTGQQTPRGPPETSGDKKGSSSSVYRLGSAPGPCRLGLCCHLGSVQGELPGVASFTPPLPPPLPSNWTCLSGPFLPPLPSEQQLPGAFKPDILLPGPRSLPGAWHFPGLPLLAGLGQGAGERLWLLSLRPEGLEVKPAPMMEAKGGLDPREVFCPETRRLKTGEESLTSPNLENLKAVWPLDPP
How it was run: as §1

ETS2 = target: T8, ETS2 (Homo sapiens, UniProt P15036 1-469); details: protein: recombinant; tags: N-terminal GST; dsDNA, one strand shown
T8 sequence: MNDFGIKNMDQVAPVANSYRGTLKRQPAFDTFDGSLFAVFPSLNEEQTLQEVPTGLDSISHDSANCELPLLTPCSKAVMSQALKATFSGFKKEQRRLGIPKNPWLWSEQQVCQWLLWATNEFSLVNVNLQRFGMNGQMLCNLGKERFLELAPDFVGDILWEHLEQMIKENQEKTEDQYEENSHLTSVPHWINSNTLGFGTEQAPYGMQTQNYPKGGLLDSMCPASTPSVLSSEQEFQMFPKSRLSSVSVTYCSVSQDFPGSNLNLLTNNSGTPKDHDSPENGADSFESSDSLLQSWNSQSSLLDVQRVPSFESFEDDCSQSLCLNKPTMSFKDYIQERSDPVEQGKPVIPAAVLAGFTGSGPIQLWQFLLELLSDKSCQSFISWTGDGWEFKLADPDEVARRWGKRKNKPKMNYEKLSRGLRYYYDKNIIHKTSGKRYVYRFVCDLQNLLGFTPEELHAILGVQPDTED
How it was run: as §1

SPDEF = target: T9, SPDEF (Homo sapiens, UniProt O95238 1-335); details: protein: recombinant; tags: N-terminal GST; dsDNA, one strand shown
T9 sequence: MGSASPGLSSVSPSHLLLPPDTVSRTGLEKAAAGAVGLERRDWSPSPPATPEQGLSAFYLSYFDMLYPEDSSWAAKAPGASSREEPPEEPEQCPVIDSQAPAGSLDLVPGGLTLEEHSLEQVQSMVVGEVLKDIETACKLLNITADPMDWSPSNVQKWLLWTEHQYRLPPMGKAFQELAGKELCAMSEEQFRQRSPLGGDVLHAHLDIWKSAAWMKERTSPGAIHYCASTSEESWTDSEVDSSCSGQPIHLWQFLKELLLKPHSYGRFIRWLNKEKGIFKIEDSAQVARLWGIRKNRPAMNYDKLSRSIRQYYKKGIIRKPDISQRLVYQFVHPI
How it was run: as §1

ETV7 = target: T10, ETV7 (Homo sapiens, UniProt Q9Y603 1-341); details: protein: recombinant; tags: N-terminal GST; dsDNA, one strand shown
T10 sequence: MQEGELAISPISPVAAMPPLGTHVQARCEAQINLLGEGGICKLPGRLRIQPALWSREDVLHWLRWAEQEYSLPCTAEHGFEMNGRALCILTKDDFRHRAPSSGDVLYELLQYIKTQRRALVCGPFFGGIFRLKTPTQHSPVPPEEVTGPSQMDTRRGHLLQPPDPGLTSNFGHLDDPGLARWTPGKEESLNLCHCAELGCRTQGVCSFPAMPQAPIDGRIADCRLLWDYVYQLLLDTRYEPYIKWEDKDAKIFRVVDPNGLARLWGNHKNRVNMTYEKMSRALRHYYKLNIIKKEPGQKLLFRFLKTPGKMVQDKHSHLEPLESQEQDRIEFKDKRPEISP
How it was run: as §1

ELF5 = target: T11, ELF5 (Homo sapiens, UniProt Q9UKW6-2 1-255); details: protein: recombinant; tags: N-terminal GST; dsDNA, one strand shown
T11 sequence: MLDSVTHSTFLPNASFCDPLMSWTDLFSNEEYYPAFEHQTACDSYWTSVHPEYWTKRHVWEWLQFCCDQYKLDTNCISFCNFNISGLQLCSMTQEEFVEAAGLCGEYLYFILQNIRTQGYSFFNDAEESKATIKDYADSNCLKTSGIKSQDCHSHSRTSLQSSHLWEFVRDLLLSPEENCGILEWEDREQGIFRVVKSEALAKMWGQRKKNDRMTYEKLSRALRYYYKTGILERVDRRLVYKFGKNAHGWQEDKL
How it was run: as §1

ETV3 = target: T12, ETV3 (Homo sapiens, UniProt P41162-2 1-143); details: protein: recombinant; tags: N-terminal GST; dsDNA, one strand shown
T12 sequence: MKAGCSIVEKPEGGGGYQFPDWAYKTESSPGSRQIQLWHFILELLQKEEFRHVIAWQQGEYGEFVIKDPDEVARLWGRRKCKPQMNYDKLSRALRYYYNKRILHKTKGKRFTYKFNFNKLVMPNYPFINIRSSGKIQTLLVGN
How it was run: as §1

ETV6 = ETV6 (Homo sapiens, UniProt P41212 1-452); details: protein: recombinant; tags: N-terminal GST; dsDNA, one strand shown
Sequence of ETV6 (P41212 whole entry): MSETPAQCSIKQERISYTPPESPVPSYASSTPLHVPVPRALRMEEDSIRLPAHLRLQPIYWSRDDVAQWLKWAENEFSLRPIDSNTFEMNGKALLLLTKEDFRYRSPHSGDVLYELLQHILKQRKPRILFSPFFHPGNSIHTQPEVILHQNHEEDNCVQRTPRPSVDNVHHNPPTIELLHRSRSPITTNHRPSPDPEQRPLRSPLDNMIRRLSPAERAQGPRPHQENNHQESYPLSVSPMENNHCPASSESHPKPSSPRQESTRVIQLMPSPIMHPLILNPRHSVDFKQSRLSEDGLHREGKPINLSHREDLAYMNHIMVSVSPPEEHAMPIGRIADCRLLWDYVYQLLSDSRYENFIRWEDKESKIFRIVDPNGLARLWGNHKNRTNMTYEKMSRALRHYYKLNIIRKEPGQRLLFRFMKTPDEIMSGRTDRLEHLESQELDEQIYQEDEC
How it was run: as §1

## TGATCT
FEV
  binding signal: 1.12 fold enrichment (6-mer frequency, TF over GST control)
ETV5
  binding signal: 1.21 fold enrichment (6-mer frequency, TF over GST control)
HSF1
  binding signal: 1.66 fold enrichment (6-mer frequency, TF over GST control)
SPIC
  binding signal: 1.19 fold enrichment (6-mer frequency, TF over GST control)
ELF4
  binding signal: 1.16 fold enrichment (6-mer frequency, TF over GST control)
ELK4
  binding signal: 1.37 fold enrichment (6-mer frequency, TF over GST control)
ETV2
  binding signal: 1.21 fold enrichment (6-mer frequency, TF over GST control)
ELF3
  binding signal: 1.25 fold enrichment (6-mer frequency, TF over GST control)
CRX
  binding signal: 1.86 fold enrichment (6-mer frequency, TF over GST control)
ETV1
  binding signal: 1.2 fold enrichment (6-mer frequency, TF over GST control)
ERF
  binding signal: 1.35 fold enrichment (6-mer frequency, TF over GST control)
ETV3L
  binding signal: 1.1 fold enrichment (6-mer frequency, TF over GST control)
ETS2
  binding signal: 1.31 fold enrichment (6-mer frequency, TF over GST control)
SPDEF
  binding signal: 1.23 fold enrichment (6-mer frequency, TF over GST control)
ETV7
  binding signal: 1.11 fold enrichment (6-mer frequency, TF over GST control)
ELF5
  binding signal: 1.22 fold enrichment (6-mer frequency, TF over GST control)
ETV3
  binding signal: 1.25 fold enrichment (6-mer frequency, TF over GST control)
ETV6
  binding signal: 1.06 fold enrichment (6-mer frequency, TF over GST control)
